Hit rate of the full screen: of about 330,000 compounds, about 1,400 (0.42%) were called active. The sample as a whole holds a higher share of actives than the screen did. Values without a mark were called inactive.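 The calls were made as follows: active = inhibition above its plate's threshold, mean inhibition of all tested compounds on the plate plus 3 SD (cut at about 37% in these data); inactive = the rest.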

Inhibition data for 81 compounds are collected here from PubChem BioAssay AID434989 (The Scripps Research Institute Molecular Screening Center, 2010).

Sequence of Orexin/Hypocretin receptor type 1 (Homo sapiens) (O43613 whole entry, looked up): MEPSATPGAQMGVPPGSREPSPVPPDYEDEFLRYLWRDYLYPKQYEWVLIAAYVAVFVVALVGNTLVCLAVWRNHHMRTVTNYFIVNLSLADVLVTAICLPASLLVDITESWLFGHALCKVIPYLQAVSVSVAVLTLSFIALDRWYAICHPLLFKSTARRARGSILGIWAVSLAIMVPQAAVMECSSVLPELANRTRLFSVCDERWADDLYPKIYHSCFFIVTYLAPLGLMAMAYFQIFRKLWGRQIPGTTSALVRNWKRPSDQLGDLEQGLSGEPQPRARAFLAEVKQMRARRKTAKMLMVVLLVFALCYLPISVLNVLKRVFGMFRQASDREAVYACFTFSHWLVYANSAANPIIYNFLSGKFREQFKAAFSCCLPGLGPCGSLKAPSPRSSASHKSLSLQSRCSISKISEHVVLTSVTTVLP

The experiment concerns the target Orexin/Hypocretin receptor type 1 (Homo sapiens) (UniProt O43613). In words: OX1R (HCRTR1) antagonists, primary screen, fluorescence, CHO/OX1R cells, Fluo-8 calcium, orexin A (AID 434989).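 Also: 0% = orexin A challenge wells and 100% = SB-334867-A antagonist wells.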 The note with it: Fluo-8 calcium fluorescence, at 5 µM, hits give high values.
Consider `COc1ccc(/C=C/C(=O)OCC(=O)NC2CCCCCC2)cc1OC`, for which the inhibition (in general, the relative decrease from the control value, in per cent) is -27.2%.

Take `CCOC(=O)N1CCN(C(=O)CSc2nc(=O)n3cccc(C)c3n2)CC1`: the inhibition was -4.53%.

Turning to `COc1cccc(-c2sc3ccc(OC)cc3c2-c2ccc(OCCN3CCCCC3)cc2)c1`, the inhibition was 29.6%.

Turning to `Cc1onc(-c2c(F)cccc2Cl)c1C(=O)OCC(=O)N1C(C)CCCC1C` (stereo unspecified), the inhibition was -24.4%.

On to `O=C(NN=C1CCC(=NNC(=O)c2cccnc2)CC1)c1cccnc1`, for which the inhibition was -6.2%.

In the case of `O=C(c1cc(COc2ccc(F)c(F)c2)on1)N1CCOCC1`, the inhibition was -5.38%.

With `CC[C@]1(C(=O)OC)[C@H]2C(=O)N(Cc3ccccc3)C(=O)[C@H]2[C@H]2CN=C(SCc3ccc(C#N)cc3)N21`, the inhibition was -5.92%.

As for `N#C/C(=C1/CCCN1)c1ccccn1`, the inhibition is -3.72%.

On to `CCN(CC)S(=O)(=O)c1ccc(N(C)Cc2ccc(C(F)(F)F)cc2)nc1`, for which the inhibition is 29.3%.

On to `O=C(CSc1nnc(-c2ccncc2)o1)Nc1cccc(Cl)c1`, for which the inhibition is -0.1%.

`O=C(Nc1ccc(C(=O)N2CCCCC2)cc1)c1cccc([N+](=O)[O-])c1`: the inhibition is 1.86%.

Consider `O=C(COC(=O)c1ccc(F)c(S(=O)(=O)N2CCOCC2)c1)NCc1ccc2c(c1)OCO2`, for which the inhibition was 4.89%.

As for `O=C(/C=C/c1ccc2c(c1)OCCO2)c1ccc(O)cc1`, the inhibition was -5.09%.

With `O=C(N[C@H]1C/C=C\C(c2cccc(F)c2)N(Cc2ccccc2)C(=O)C1)OCC1c2ccccc2-c2ccccc21` (stereo partly specified), the inhibition was 4.42%.

On to `Cc1ccc(O)c(NC(=S)NC(=O)COc2ccc(Br)cc2)c1`, for which the inhibition was 78.4% (active).

With `Cc1cc(C)nc(NC(=O)Nc2ccccc2C(F)(F)F)n1`, the inhibition is -30.4%.

Turning to `CCN(C[C@H]1N[C@@](CC)(C(=O)OC)[C@H]2C(=O)N(Cc3ccccc3)C(=O)[C@@H]12)S(=O)(=O)c1ccccc1`, the inhibition is -23.9%.

Turning to `C=CC[C@@H](CC(=O)NCCO)C(=O)N[C@H](C)COC(=O)[C@@H](CC=C)CC(=O)OC(C)(C)C`, the inhibition is 1.19%.

Regarding `C[N+](C)(CCCCCC[N+](C)(C)CCCN1C(=O)c2cccc3cccc(c23)C1=O)CCCN1C(=O)c2cccc3cccc(c23)C1=O`, the inhibition was -0.77%.

On to `OC(CNCCc1ccc(Cl)cc1Cl)COc1ccccc1` (stereo unspecified), for which the inhibition was -12.8%.

In the case of `COc1ccc(CNC(=O)C[C@H]2C[C@H](C(=O)N3CCOCC3)[C@@]3(CCC4CCCC4)c4[nH]c5ccc(Cl)cc5c4CCN3C2=O)cc1OC`, the inhibition was 19.8%.

On to `CCC(C(=O)NCc1ccc(OC)cc1)n1nc(C)n2c(cc3occc32)c1=O` (stereo unspecified), for which the inhibition is -43.4%.

Consider `CCOC(=O)N1CCN(C(=O)C2CCN(S(=O)(=O)c3cc(Cl)ccc3OCC)CC2)CC1`, for which the inhibition was -21.5%.

Turning to `Cn1c(N)c(C(=O)COC(=O)c2cccc(S(=O)(=O)N3CCOCC3)c2)c(=O)n(C)c1=O`, the inhibition was -27.4%.

In the case of `Cc1cc(OCCCC(=O)NCCN2C(=O)S/C(=C\c3cccnc3)C2=O)ccc1Cl`, the inhibition was 94.3% (active).

On to `Cc1ccc(S(=O)(=O)NCC(=O)NNC(=O)c2ccc(Br)cc2)cc1C`, for which the inhibition was -11.2%.

For `COc1ccc(CNc2nc(NCc3ccc(OC)cc3)c3ncn(C4CCCC4)c3n2)cc1`, the inhibition was -5.92%.

On to `O=C1N[C@H](Cc2c[nH]c3ccccc23)COC(=O)[C@H](Cc2ccc(F)cc2)C/C=C\C[C@H]1CC(=O)N(CCO)Cc1ccccc1`, for which the inhibition is -2.05%.

For `COc1ccc(S(=O)(=O)Nc2cccc3c2O[C@H](CN(C)S(=O)(=O)c2ccc(OC)cc2)[C@@H](C)CN([C@H](C)CO)C3=O)cc1`, the inhibition was -20.8%.

Turning to `CC(=O)C[C@H](O)CC(=O)[C@@H]1OC(=O)[C@@H](C)C/C=C\Cc2ccccc21`, the inhibition is -24.4%.

In the case of `CC(C)CC1NC(=O)c2cc(Cl)ccc2-n2c1nc1ccccc1c2=O` (stereo unspecified), the inhibition is -24.4%.

As to `COC(=O)c1ccc(/C=C/c2c(-c3ccc(OC)cc3)sc3ccccc23)cc1`, the inhibition was -6.38%.

`O=C1C=CN2CCCC2CC1` (stereo unspecified): the inhibition is -11.6%.

For the compound `CC(C)(C)OC(=O)C[C@@H]1C/C=C\C[C@@H](CC(=O)N(CCO)Cc2ccccc2)C(=O)N[C@H](Cc2ccccc2)COC1=O`, the inhibition is -33.6%.

For `CC(C)N(C(=O)[C@H]1C[C@H](CC(=O)NCCC2=CCCCC2)C(=O)N2CCc3c([nH]c4cc(CCC(=O)N(C)C)ccc34)[C@]12C)C(C)C`, the inhibition was -35.9%.

As for `OCCN(Cc1ccccc1)Cc1ccc(Cl)cc1`, the inhibition was 9.29%.

As for `O=C(NCCc1ccco1)c1ccc(OCc2cn3ccccc3n2)cc1`, the inhibition is -20.6%.

With `CN(C(=O)c1cccc(NC(=O)Cc2ccc([N+](=O)[O-])cc2)c1)C1CCC1`, the inhibition is -24%.

Take `COc1ccccc1NC(=O)COC(=O)CNC(=O)C1CCCCC1`: the inhibition was -0.83%.

As to `O=C(N/N=C/c1c(Cl)[nH]c2ccccc12)c1sc2ccccc2c1Cl`, the inhibition is 92.7% (active).

As to `C[C@@H](CN1CCC[C@H]1CN1C(N)=NC[C@@H]1Cc1ccccc1)N1C[C@@H](Cc2ccccc2)N(CCCC2CCCC2)C1=N`, the inhibition is -9.98%.

With `Cc1cc(C)cc(OCC(=O)NC(C)c2ccccc2)c1` (stereo unspecified), the inhibition is -37.8%.

For the compound `COc1cccc(CC(=O)OCC(=O)NCc2ccc3c(c2)OCO3)c1`, the inhibition is -9.44%.

Regarding `O=C(C[C@H]1C[C@H](C(=O)N2CCOCC2)[C@@]2(CCC3CCCC3)c3[nH]c4ccc(Cl)cc4c3CCN2C1=O)NCc1ccco1`, the inhibition was 21.8%.

As for `c1ccc2c(c1)OCC(CNc1ncnc3nc[nH]c13)O2` (stereo unspecified), the inhibition was 90.5% (active).

Consider `O=C(COC(=O)/C=C/c1cccc(Cl)c1)NCc1cccs1`, for which the inhibition was -21.7%.

`O=C(C[C@@H]1C/C=C\CCC(=O)OC[C@@H]2CCCN2C1=O)NCCO`: the inhibition was -14.7%.

Take `O=C(Cc1ccc(Cl)c(Cl)c1)Nc1ccc(SC(F)F)cc1`: the inhibition was -12.3%.

Take `O=C(NCC(=O)N1CCCC(C(F)(F)F)C1)c1ccccc1F` (stereo unspecified): the inhibition is 0.97%.

Regarding `CC1(C)C[C@H]2C3=CCC4[C@@]5(C)CC[C@H](O)[C@](C)(CO)C5CC[C@@]4(C)[C@]3(C)C[C@@H](O)[C@@]2(CO)[C@@H](O)[C@@H]1O` (stereo partly specified), the inhibition was -0.97%.

For the compound `COc1ccc(CNC(=O)CNC(=O)c2sc3ccccc3c2Cl)cc1OC`, the inhibition was -23.5%.

Take `CC(=O)N/C(=C/c1ccc(Cl)cc1)C(=O)NCCc1c[nH]c2ccccc12`: the inhibition is -8.41%.

On to `CN(C)C(=O)CCc1ccc2c3c([nH]c2c1)[C@]1(C)[C@@H](C(=O)N2CCOCC2)C[C@H](CC(=O)NCCc2ccccn2)C(=O)N1CC3`, for which the inhibition is -9.61%.

Take `CC1O[C@H](OC2C(COC3OC(CO)C(O)[C@H](O)C3O)OC(OC3CC[C@]4(C)C(CC[C@@]5(C)[C@@H]4C=C[C@]46OC[C@@]7(CCC(C)(C)C[C@H]74)C(O)C[C@@]56C)C3(C)C)C(O)C2O)C(O)C(O)C1O` (stereo partly specified): the inhibition is -2.45%.

For the compound `N#C/C(=C1\CCCN1)c1nc(-c2ccccc2)cs1`, the inhibition is 52.9% (active).

With `O=C(CC(O)(C(F)(F)F)C(F)(F)F)Nc1ccc(Cl)c(Cl)c1`, the inhibition was 62.6% (active).

On to `O=C(Nc1cc(S(=O)(=O)N2CCOCC2)ccc1N1CCOCC1)c1c(F)cccc1Cl`, for which the inhibition was -20%.

Turning to `Cc1cc(-c2ccc(C)c(S(=O)(=O)Nc3ccc(S(N)(=O)=O)cc3)c2)on1`, the inhibition is 15.6%.

On to `O=[N+]([O-])/C=C/c1ccc2c(ccn2Cc2ccccc2)c1`, for which the inhibition is 53.8% (active).

For the compound `CCc1ccccc1NC(=O)c1ccc2snnc2c1`, the inhibition is -1.72%.

As for `CCN(CC)c1ccc(/C=N/NC(=O)c2cnccn2)c(O)c1`, the inhibition was 48.7% (active).

`CCOC(=O)C1=C(C)N(C[C@@H]2CC[C@@H](Cc3ccc(-c4ccccc4)cc3)O2)C(=O)NC1c1ccc([N+](=O)[O-])cc1` (stereo partly specified): the inhibition is -13%.

As to `Cc1ccc(NC(=O)COC(=O)C2CC2)cc1S(=O)(=O)N1CCOCC1`, the inhibition is 0.29%.

`CNS(=O)(=O)c1ccc(N2CCCC2=O)c([N+](=O)[O-])c1`: the inhibition was -6.08%.

Turning to `CCOc1ccc(NC(=O)NNC(=O)c2ccc(Cl)cc2Cl)cc1`, the inhibition was -32.5%.

`CCN(CC(=O)Nc1ccccc1OC)C(=O)CC1CC2CCC1C2` (stereo unspecified): the inhibition was -19.5%.

Turning to `COC(=O)[C@]1(Cc2ccccc2)N[C@H](CN(C)S(=O)(=O)c2ccc(OC(F)(F)F)cc2)[C@@H]2C(=O)N(C)C(=O)[C@@H]21`, the inhibition is -30.2%.

As to `CCCN(CC(=O)Nc1ccccc1OC)C(=O)CCC(=O)c1ccc(F)cc1`, the inhibition was 44.7% (active).

On to `O=C(CN1C(=O)NC2(CCCCCC2)C1=O)NCc1ccc(F)cc1`, for which the inhibition is -10.3%.

On to `Cc1cc(-c2ccc(C)c(S(=O)(=O)NC(C)Cc3ccco3)c2)on1` (stereo unspecified), for which the inhibition was 59.1% (active).

`CCN1/C(=C\c2ccc3ccccc3[n+]2CC)Sc2cc(C)ccc21`: the inhibition is 54.6% (active).

For the compound `Cc1ccc([C@@H]2CC=C(C(=O)O)[C@H](c3cccc(Cl)c3)N2S(=O)(=O)c2ccc(C)cc2)cc1`, the inhibition is 10.8%.

With `O=C(CCC(=O)OCc1ccc(Cl)cc1)Nc1ccccc1`, the inhibition was -9.06%.

Consider `CC(=O)c1c(C)[nH]c(C(=O)COC(=O)c2cccs2)c1C`, for which the inhibition is -11.4%.

On to `CCN(CC)S(=O)(=O)c1ccc(N(C)Cc2cccc(OC)c2OC)nc1`, for which the inhibition is 39% (active).

For `CC(C)N(C(=O)[C@H]1C[C@H](CC(=O)NC(C)(C)C)C(=O)N2CCc3c([nH]c4ccc(Cl)cc34)[C@]12C)C(C)C`, the inhibition is -33.8%.

In the case of `Cn1c2ccccc2c(=O)c2c(=O)n(Cc3ccco3)c(COc3ccccc3)nc21`, the inhibition was -11.8%.

In the case of `FC(F)(F)C1CCCN(c2nsc3ccccc23)C1` (stereo unspecified), the inhibition was 46.1% (active).

Regarding `c1ccc(-c2cc(-c3ccccc3)[nH]n2)cc1`, the inhibition is -9.86%.

Consider `C=CCC1(CC=C)CCCN1C(=O)c1cc(COc2ccc(-n3cncn3)cc2)on1`, for which the inhibition is 34.5% (active).

For the compound `CC(=O)N(O)CCCCCNC(=O)CCC(=O)N(O)CCCCCNC(=O)CCC(=O)N(O)CCCCCNC(=O)CCC(=O)O`, the inhibition was -5.54%.
